Values joined by “and” are separate entries in the source; they are usually repeats but may differ in a detail not shown here. Equal entries are not always repeated. Records with an inconclusive call do not appear. Unmarked numbers belong to inactive results. Active and inactive are the calls of the source. The call rests on the fitted dose curve; in most records, active means well fitted inhibition curve with a large enough effect; inconclusive means small, poorly fitted or top-dose-only effect; inactive means flat fitted curve, though single readings scatter.
Each molecule was assayed against Dual specificity tyrosine-phosphorylation-regulated kinase 1A (Homo sapiens) (UniProt Q13627) (assay: Assay for Inhibitors of Dual-Specificity Tyrosine-(Y)-Phosphorylation Regulated Kinase 1A (Kinase-Glo assay): round 2 SAR). Details: recombinant DYRK1A, Kinase-Glo ATP depletion luminescence; series mostly up to 76.9 µM; activity, negative = inhibition: at the top concentration.
Source text: NIH Molecular Libraries Probe Production Centers Network [MLPCN] NIH Chemical Genomics Center [NCGC] MLPCN Grant: 1R03MH084827-01 PI Name: Tom Misteli NCGC Assay Overview: The CMGC group of protein kinases which includes CDK-like kinases (Clk) and Dyks are essential kinases found in all eukaryotes. Clks have been implicated to play a role in the regulation of alternative splicing; while Dyrks, in particular over expression of Dyrk1A, has been linked to diseases as Down syndrome (DS; OMIM 190685) and Alzheimer disease (AD; OMIM 104300). Among the members of the CMGC group, the Clks and the Dyrks are very closely related therefore to determine validity and selectivity of an active compound observed in the CLK4 qHTS screen (AID:1770), a bioluminescent counter-screen against Dyrk1A was developed. In addition, potent and selective compounds against Dyrk1A were identified to further assess the role of this enzyme in DS and AD. Dyrk1A (Invitrogen, cat # PV3785) was assayed using ATP and DYRKtide (AnaSpec, cat# 62698) as substrates. Promega Kinase-Glo (cat# V6712) technology was used to detect the residual ATP following kinetic reaction. The Kinase-Glo Plus contains Ultra-Glo [5] luciferase and D-luciferin which generates a bioluminescence signal from the remaining ATP. No enzyme and harmine (Sigma, cat # 286044-1G), a compound shown to inhibit Dyrks were used as a positive control; while DMSO treatment was used as a negative control.
NCGC Assay Protocol Summary: Two uL/well of substrate solution (8uM Dyrktide, 2uM ATP, 25mM Tris-HCl pH 7.5, 10mM MgCl2 , 0.5mM EGTA, 5mM cystein, 0.01% Triton X-100 final concentration) was dispensed into 1536-well assay plates (Greiner, solid white, medium-binding plates) with Aurora Discovery BioRAPTR Flying Reagent Dispenser (FRD, Beckton-Dickenson). Compound solution (23 nL) was transferred to the assay plate using Kalypsys pin tool equipped with a 1536-pin tool. One uL/well enzyme solution (5nM Dyrk1A, 25mM Tris-HCl pH7.5, 10mM MgCl2, 0.5mM EGTA, 5mM cystein, 0.01% Triton X-100 final concentration) was then added using FRD yielding a total kinase reaction volume of 3uL/well. After 2 hours of room temperature incubation, 3uL Kinase-Glo detection reagent was added for a final assay volume of 6uL/well. The plates were spun for 30 seconds (1000 rpm) and incubated at ambient temperature for 2 minutes followed by a luminescence read using Perkin Elmer ViewLux plate reader at 3 seconds exposure time and 2x binning.

| Compound | Potency | activity, negative = inhibition |
| --- | --- | --- |
| Cc1cccc(CNc2ncnc3ccc(-c4cccnc4)cc23)c1 | 29.2 µM (active) |  |
| Clc1ccccc1-c1ccc2ncnc(NCc3ccc4c(c3)OCO4)c2c1 |  | -14.5% |
| Cn1ccc2cc(-c3ccc4ncnc(NCc5ccc6c(c5)OCO6)c4c3)ccc21 |  | -10.9% |
| COc1cccc(-c2ccc3ncnc(NCc4cccc(F)c4)c3c2)c1 | 4.63 µM (active) |  |
| O=C(O)c1ccc(-c2ccc3ncnc(NCc4nccs4)c3c2)o1 | 18.4 µM (active) |  |
| COc1cccc(-c2ccc3ncnc(NCc4ccc5c(c4)OCO5)c3c2)c1 | 9.23 µM (active) |  |
| Cc1cccc(CNc2ncnc3ccc(-c4ccoc4)cc23)c1 | 3.68 µM (active) |  |
| Fc1cccc(CNc2ncnc3ccc(-c4ccc5c(c4)OCO5)cc23)c1 | 0.463 µM (active) |  |
| CC(=O)c1ccc(-c2ccc3ncnc(NCc4ccc(C)o4)c3c2)o1 | 5.82 µM (active) |  |
| CN(CCc1ccco1)c1ncnc2ccc(-c3ccc4c(c3)OCO4)cc12 | 0.292 µM (active) |  |
| COc1cccc(-c2ccc3ncnc(NCc4cccc(C)c4)c3c2)c1 | 8.23 µM (active) |  |
| Cc1csc(CNc2ncnc3ccc(-c4ccc(C(C)O)o4)cc23)n1 (stereo not given) | 26 µM (active) |  |
| Cc1ccc(CNc2ncnc3ccc(-c4ccc(C(=O)O)o4)cc23)o1 | 10.4 µM (active) |  |
| Cc1nc(CCNc2ncnc3ccc(-c4ccc5c(c4)OCO5)cc23)cs1 | 0.26 µM (active) |  |
| Cc1ccc(CNc2ncnc3cc(-c4ccc5c(c4)OCO5)ccc23)o1 | 23.2 µM (active) |  |
| c1nc(NCc2ccc3c(c2)OCO3)c2cc(-c3ccoc3)ccc2n1 | 18.4 µM (active) |  |
| Cc1cccc(-c2ccc3ncnc(NCc4cccs4)c3c2)c1 | 18.4 µM (active) |  |
| CN(CC1CCCCC1)c1ncnc2ccc(-c3ccc4c(c3)OCO4)cc12 | 0.26 µM (active) |  |
| c1cncc(CNc2ncnc3ccc(-c4ccc5c(c4)OCCO5)cc23)c1 | 1.16 µM (active) |  |
| Cc1ccsc1CN(C)c1ncnc2ccc(-c3ccc([C@@H](C)O)o3)cc12 | 3.68 µM (active) and 1.46 µM (active) and 1.04 µM (active) |  |

| Compound | Potency | activity, negative = inhibition |
| --- | --- | --- |
| Fc1cccc(CNc2ncnc3ccc(-c4ccccc4Cl)cc23)c1 | 16.4 µM (active) |  |
| Clc1cccc(-c2ccc3ncnc(NCc4cccs4)c3c2)c1 | 13 µM (active) |  |
| Fc1cccc(CNc2ncnc3ccc(-c4cccnc4)cc23)c1 | 26 µM (active) |  |
| Clc1ccccc1-c1ccc2ncnc(NCc3cccnc3)c2c1 | 26 µM (active) |  |
| c1csc(CNc2ncnc3ccc(-c4ccc5c(c4)OCO5)cc23)c1 | 0.184 µM (active) |  |
| c1cncc(CNc2ncnc3ccc(-c4ccc5c(c4)OCO5)cc23)c1 | 0.412 µM (active) |  |
| c1csc(CNc2ncnc3ccc(-c4ccc5c(c4)OCO5)cc23)n1 | 0.184 µM (active) |  |
| CS(=O)(=O)CCNCc1ccc(-c2ccc3ncnc(Nc4ccc(OCc5cccc(F)c5)c(Cl)c4)c3c2)o1 |  | -4.73% |
| Cc1csc(CNc2ncnc3ccc(-c4ccc5c(c4)OCO5)cc23)c1 | 0.463 µM (active) |  |
| CN(Cc1ccco1)c1ncnc2ccc(-c3ccoc3)cc12 | 0.207 µM (active) |  |
| Clc1cccc(-c2ccc3ncnc(NCc4ccc5c(c4)OCO5)c3c2)c1 |  | -15.5% |
| Cc1ccc(CN(C)c2ncnc3ccc(-c4ccc(CO)o4)cc23)o1 | 0.823 µM (active) |  |
| CC(Nc1ncnc2ccc(-c3ccc4c(c3)OCO4)cc12)c1ccco1 (stereo not given) | 0.582 µM (active) |  |
| c1cncc(-c2ccc3ncnc(NCc4cccs4)c3c2)c1 | 23.2 µM (active) |  |
| CN(CC1CCCO1)c1ncnc2ccc(-c3ccc4c(c3)OCO4)cc12 (stereo not given) | 0.26 µM (active) |  |
| Cc1cccc(CNc2ncnc3ccc(-c4ccc5c(c4)OCO5)cc23)c1 | 1.04 µM (active) |  |
| COc1cccc(Nc2ncc3nc(-c4cn(C)c5ccccc45)c(=O)n(CCC#N)c3n2)c1 |  | -13.8% |
| c1cncc(CNc2ncnc3ccc(-c4ccco4)cc23)c1 | 26 µM (active) |  |
| Cc1nc(CCN(C)c2ncnc3ccc(-c4ccc5c(c4)OCO5)cc23)cs1 | 0.654 µM (active) |  |
| CN(CC(=O)O)c1ncnc2ccc(-c3ccc4c(c3)OCO4)cc12 | 8.23 µM (active) |  |
